Measured potencies and affinities stand elsewhere.
Experiments:
Klebsiella pneumoniae = conditions: Concentration 20 uM; ASSAY_TEST Inhibition of Bacterial Growth; detection method Absorption (OD600); MEDIA CAMHB; plate type 384well; NBS; CORNING #3640; time 18 hr
Candida albicans = conditions: 20 µM
Cryptococcus neoformans = conditions: Concentration 20 uM; ASSAY_TEST Inhibition of Fungal Growth; detection method Resazurin; Absorption (OD600-OD570); plate type 384well; NBS; CORNING #3640

| Compound | Inhibition (Klebsiella pneumoniae) [%] | Inhibition (Candida albicans) [%] | Inhibition (Cryptococcus neoformans) [%] |
| --- | --- | --- | --- |
| CN(C)C(=O)C(CCN1CCC(O)(c2ccc(Cl)cc2)CC1)(c1ccccc1)c1ccccc1.Cl [LOPERAMIDE HYDROCHLORIDE] | 11.49 | 2.32 | -15.04 |
| N=C(NCc1ccc(Cl)cc1)SCCCc1c[nH]cn1 [CLOBENPROPIT] | 6.85 | 2.99 | -0.61 |
| C[C@]12CC[C@H](O)CC1=CC[C@@H]1[C@@H]2CC[C@@]2(C)[C@H]1CC[C@]2(C)O [METHANDRIOL] | 9.75 | 4.69 | 2.63 |
| CC(O)(CS(=O)(=O)c1ccc(F)cc1)C(=O)Nc1ccc(C#N)c(C(F)(F)F)c1 (stereo not given) [BICALUTAMIDE] | 7.16 | -0.48 | -5.03 |
| CC(C)C(=O)Nc1ccc([N+](=O)[O-])c(C(F)(F)F)c1 [FLUTAMIDE] | 13.37 | 3.45 | 1.08 |
| CNCCC(Oc1ccc(C(F)(F)F)cc1)c1ccccc1.Cl (stereo not given) [FLUOXETINE HYDROCHLORIDE] | 3.44 | 1.79 | -8.4 |
| CC(C)N(CCC(C(N)=O)(c1ccccc1)c1ccccn1)C(C)C.O=P(O)(O)O (stereo not given) [DISOPYRAMIDE PHOSPHATE] | 5.68 | 3.35 | 0.14 |
| Cl.Cl.OCCN1CCN(CCCN2c3ccccc3Sc3ccc(C(F)(F)F)cc32)CC1 [FLUPHENAZINE HYDROCHLORIDE] | 7.98 | 1.45 | -8.76 |
| CC[N+](C)(C)c1cccc(O)c1.[Cl-] [EDROPHONIUM CHLORIDE] | 15.01 | 2.22 | -6.73 |
| C#CCN(C)[C@H](C)Cc1ccccc1.Cl [SELEGILINE HYDROCHLORIDE] | 8.65 | 4.68 | 1.77 |
| NCCc1ccccn1 | 3.21 | 3.53 | -5.04 |
| C=C(C)CN1CC[C@]23c4c5ccc(O)c4O[C@H]2c2[nH]c4ccccc4c2C[C@@]3(O)C1C5.Cl.O | 12.32 | 1.9 | -7.24 |
| CC(=O)OC1C([N+]2(C)CCCCC2)C[C@H]2C3CC[C@H]4C[C@H](OC(C)=O)C([N+]5(C)CCCCC5)CC4(C)[C@H]3CCC12C.[Br-].[Br-] (stereo not given in full) | 10.46 | -0.59 | -9.01 |
| CC(C)[C@]12O[C@H]1[C@@H]1O[C@]13[C@]1(O[C@H]1C[C@H]1C4=C(CC[C@@]13C)C(=O)OC4)[C@@H]2O [TRIPTOLIDE] | 7.24 | 1.65 | -8.43 |
| C[C@]12Cc3c[nH]nc3C[C@@H]1CC[C@@H]1[C@@H]2CC[C@@]2(C)[C@H]1CC[C@]2(C)O [STANOZOLOL] | 7.49 | 8.82 | -7.23 |
| CS(=O)(=O)Nc1ccc(Cc2noc(-c3ccc4[nH]cc(CCN)c4c3)n2)cc1.O.O | 11.61 | 2.75 | -39.59 |
| COCCCOc1ccnc(C[S+]([O-])c2nc3ccccc3[nH]2)c1C (stereo not given) [RABEPRAZOLE] | 14.6 | 5.74 | -21.21 |
| CN(C)CCC=C1c2ccccc2CCc2ccccc21.Cl [AMITRIPTYLINE HYDROCHLORIDE] | 11.13 | 3.15 | -4.46 |
| C[C@]12CC[C@H]3[C@@H](CCC4=CC(=O)CC[C@@]43C)[C@@H]1CC[C@@H]2O [TESTOSTERONE] | 3.5 |  | 1.59 |
| Nc1nc(F)nc2c1ncn2[C@@H]1O[C@H](CO)[C@@H](O)[C@@H]1O [FLUDARABINE] | 6.42 | 0.49 | -5.72 |
| CNCC(O)c1ccc(O)cc1 (stereo not given) [OXEDRINE] | -0.12 | 5.72 | 1.4 |
| Fc1ccc([C@@H]2CCNC[C@H]2COc2ccc3c(c2)OCO3)cc1.O=C(O)/C=C\C(=O)O | 6.3 | 2.04 | -6.92 |
| O=C(O)C(Cl)Cl [DICHLOROACETIC ACID] | 10.68 | 2.59 | -3.9 |
| CN1[C@@H]2CC[C@H]1CC(OC(=O)C(CO)c1ccccc1)C2 (stereo not given in full) | 9.61 | 0.86 | -0.25 |
| CC(C)CC(N(C)C)C1(c2ccc(Cl)cc2)CCC1 (stereo not given) [SIBUTRAMINE] | 10.19 | 2.06 | 1.52 |
| NS(=O)(=O)c1cc(C2(O)NC(=O)c3ccccc32)ccc1Cl (stereo not given) [CHLORTHALIDONE] | 4.57 | 3.92 | -1.27 |
| CCN(CC)CCOC(=O)C(O)(c1ccccc1)c1ccccc1.Cl | 9.09 | 3.32 | -7.17 |
